# Screening data from PubChem.
# D1 potentiator: Potentiators of Human D1 Dopamine Receptor: qHTS; HEK293 TREx D1 cells, calcium flux, dopamine EC20 potentiation; potentiation, % at 10 µM; 360,000 compounds, 0.036% hits; AID 504651, 2011; in the data active = potentiation above about 30%; note: 0% is about no effect
# TRHR agonist: qHTS for Small Molecule Agonists and Allosteric Enhancers of Human TRH Receptor: Primary Screen for Agonists | 360,000 compounds, 0.18% hits | activation, % at 2 µM | TRHR cells, calcium flux fluo-8, FDSS agonist mode; note: 0% is about no effect
# Target sequence (P34981 whole entry, looked up): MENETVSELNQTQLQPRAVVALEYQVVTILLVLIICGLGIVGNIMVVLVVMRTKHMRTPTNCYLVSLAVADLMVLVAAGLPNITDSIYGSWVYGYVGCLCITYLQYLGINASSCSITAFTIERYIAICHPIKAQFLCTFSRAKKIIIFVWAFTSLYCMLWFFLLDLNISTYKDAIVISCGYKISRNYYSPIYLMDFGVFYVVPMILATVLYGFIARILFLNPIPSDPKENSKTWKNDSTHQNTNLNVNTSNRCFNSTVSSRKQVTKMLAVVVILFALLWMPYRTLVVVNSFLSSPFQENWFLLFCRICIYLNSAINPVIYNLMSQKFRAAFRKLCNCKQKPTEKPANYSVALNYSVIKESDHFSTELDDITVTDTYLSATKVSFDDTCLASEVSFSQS
#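 TRHR-expressing cells loaded with fluo-8 calcium dye; 23 nL library compound pin-transferred, kinetic FDSS fluorescence (Ex 480/Em 530) recorded about 180 s for agonist-induced calcium release, before a 10 nM TRH EC20 addition for potentiator mode.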
# D1 antagonist: Antagonist of Human D 1 Dopamine Receptor: qHTS; 360,000 compounds, 3.2% hits; D(1A) dopamine receptor (Homo sapiens), P21728; HEK293 TREx D1 cells, calcium flux, dopamine EC80; stronger effect = lower value; activity change, negative = inhibition, % at 10 µM; in the data active = activity change below about -30%; note: % is set by controls: 0 for no effect and ±100 for the full control effect
#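 Allosteric or orthosteric antagonism assessed as attenuation of the calcium response to EC80 dopamine, added 180 s after compound, in induced HEK293 Trex D1 cells loaded with no-wash calcium dye.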
# TRHR enhancer: qHTS for Small Molecule Agonists and Allosteric Enhancers of Human TRH Receptor: Primary Screen for Enhancers. AID 493056, 2011. TRHR cells, fluo-8 calcium fluorescence, EC20 TRH enhancement. enhancement, % at 2 µM. 360,000 compounds, 0.66% hits; in the data active = enhancement above about 30%; note: 0% is about no effect
#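 TRHR-expressing cells loaded with fluo-8 calcium dye were read kinetically (ex 480/em 530) during compound addition, then stimulated with an EC20 of TRH (10 nM final). Enhancement of the Gq-mediated intracellular calcium response was scored.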
# D1 agonist: Allosteric Agonists of the Human D1 Dopamine Receptor: qHTS | D(1A) dopamine receptor (Homo sapiens), P21728 | HEK293 T-REx D1 cells, calcium flux, agonist mode | activation, % at 2 µM | 360,000 compounds, 1% hits | AID 504660, 2011; note: 0% is about no effect
#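 Tetracycline-induced HEK293 TREx D1 cells, force-coupled to calcium signalling, were dye-loaded with a no-wash calcium kit. Compound was pin-added after a 10 s baseline. Fluorescence was read kinetically at 1 cycle/s for 180 s, with calcium rises flagged as agonism.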
# * marks the source's active call; other numbers are inactive results; . = not tested or not shown; ! = a repeat was not active. Shown are actives, neighbours in structure and some others; about 4.7% of the full set was active somewhere. Cut-off read from the data, not from the text of the source, unless noted: active = activation above about 30%; inactive = the rest.
SMILES,D1 potentiator,TRHR agonist,D1 antagonist,TRHR enhancer,D1 agonist
Cc1ccc(OCC(=O)N(Cc2ccco2)Cc2ccco2)cc1,-2,-1,-15,2,2
CN(CC(=O)NCc1ccccc1)CC(=O)Nc1ccc(Cl)c(C(F)(F)F)c1,.,2,13,5,64*
COc1ccc(OC)c(C(=O)Cn2nnc3ccccc3c2=O)c1,-5,0,1,39*,-1
CCCCn1c(CCc2ccccc2)nc2cc3[nH]c(=O)c(C(C)C)nc3cc21,-17,0,-82*,-1,2
Cc1ccc(Cl)cc1N1CCN(C(=O)c2cnn(-c3ccc(Cl)cc3)c2C2CCNCC2)CC1,-2,1,-2,12,38*
Cc1nn(C)cc1CNC(=O)C1C2CCC(O2)C1C(=O)O (configuration not stated),-5,1,4,5,2
CCc1sc(C(=O)NCCc2ccc(S(N)(=O)=O)cc2)cc1Br,-2,0,-30*,-4,-1
COc1cccc(NC(=O)CSc2nc(O)c(C)c(=O)n2-c2ccc(C)cc2)c1,-2,0,-8,5,-1
COc1cccc(NC(=O)c2ccc3[nH]c(C)cc(=O)c3c2)c1,1,0,3,-1,1
Cc1ccc(Sc2cc(C(=O)NCCCN(C)C)c3ccccc3n2)cc1,-2,-2,-10,-1,34*
CCCN1CCN(CCCNC(=O)c2ccc3c(c2)sc2nc(-c4ccc(C)cc4)cn23)CC1,-2,0,-30*,1,2
CCN(CC)CC#CCC(O)(c1ccccc1)c1ccccc1,-1,0,6,1,4
COc1cc(OC)cc(-c2nc3nc(C)c(CCC(=O)Nc4ccc(F)cc4F)c(C)n3n2)c1,-3,-1,2,-8,1
NS(=O)(=O)c1ccc(NS(=O)(=O)c2ccc(C3CNC(=O)C3)cc2)cc1 (configuration not stated),-7,-1,-5,5,6
COC(=O)/C=C/S(=O)(=O)c1ccc(NC(C)=O)cc1,-1,1,8,33*,2
CN(C)c1ccc(CN2CCc3nc(N4CCN(c5ccccn5)CC4)ncc3C2)cc1,0,-1,-6,-2,-1
COc1cc(CN(C(=O)c2oc3ccccc3c2C)C2CCS(=O)(=O)C2)cc(OC)c1OC (configuration not stated),1,0,-5,2,7
CC1C(=O)N2CCCc3cc(S(=O)(=O)Nc4ccccc4C(N)=O)cc1c32 (configuration not stated),-4,0,-5,32*,2
COc1ccc(CCN(C)C(=O)CSc2nc3ncc(Cl)cc3[nH]2)cc1OC,-1,1,-67*,-2,-1
CCn1c(C(=O)NCc2ccc(F)cc2)cc2oc3ccccc3c21,-2,-1,4,0,-1
CC(=O)c1c(C)[nH]c(C(=O)Nc2cccc(C#N)c2)c1C,-9,0,-9,1,4
CC1(c2ccc(OC(F)F)cc2)NC(=O)N(CC(=O)Nc2ccc(S(N)(=O)=O)cc2)C1=O (configuration not stated),-1,0,-1,5,4
Cc1ccc(S(=O)(=O)n2nc(OC(=O)c3cccs3)cc2N)cc1,-10,-1,4,9,22
COc1ccccc1CCN1CCCC(CN(C)C(=O)c2ccoc2)C1 (configuration not stated),-5,0,-13,-1,1
COc1cc(NC(=O)CCc2c(C)nc3cc(-c4ccccc4)nn3c2C)cc(OC)c1OC,-5,0,0,5,-1
Cc1[nH]cnc1CSCCN,-4,-1,11,7,3
CCN(CC)CCNC(=O)c1sc2ncccc2c1-n1cccc1,0,1,-36*,1,5
Cc1cc(C)cc(OCC(=O)NNC(=O)c2ccccn2)c1,-1,0,-38*,1,2
Cc1ccc(CNC(=O)C2CCN(Cc3nc(-c4ccccc4C)oc3C)CC2)cc1,-2,0,5,6,14
Cc1nn(C)cc1CNC(=O)C1C2CCC(C2)C1C(=O)O (configuration not stated),-3,1,-32*,-2,6
